In PubChem BioAssay (NCI) one finds growth data, which are given here for 39 molecules.

This is part of a sample that, as a whole, favours compounds with a hit. Of some 83,000 tested, about 20% had one in any assay.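 Interpretation: 100, growth as untreated; towards 0, rising growth inhibition; 0, no net growth; 0 to -100, cell death. Compounds scoring below 10 were considered active.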 A number with no mark means an inactive call. Active and inactive are the calls of the source.

This test deals with HCT-116 colon. Briefly: NCI-60 one-dose screen, 48 h (100 = growth as untreated, 0 = no growth, -100 = all killed). Particulars: 10 µM unless noted.
For the molecule `COc1cc2cc(Oc3ccc(NC(=O)Nc4ccc(Cl)c(C(F)(F)F)c4)cc3)c(C)nc2cc1OCCN1CCCCC1`, the growth was -46.3% (active).
Take `COc1ccc(/C=C2\SC(=O)N(CN3CCN(c4cc5c(cc4F)c(=O)c(C(=O)O)cn5C4CC4)CC3)C2=O)cc1`: the growth is 85.7%.
Under `CCCCC/C=C\C/C=C/CCCCCCCCNC(=O)Nc1ccc([N+](=O)[O-])cc1` stands 40%; under `COc1ccc(/C=C/C(=O)N2CCC(O)CC2)cc1OC1CCCC1`, 106%.
Under `O=C(c1ccccc1)C(Br)C(Br)c1cccc([N+](=O)[O-])c1` (centres undefined) stands -91% (active); under `CCOC(=O)c1cnn(CC(O)c2ccc(F)cc2)c1NC(=O)Nc1ccccc1F` (centres undefined), 89.4%.
Under `CC1CCCCN1S(=O)(=O)c1ccc(CN=C=S)cc1` (centres undefined) stands 9.92% (active).
For `COc1ccc(OC)c(/C=C2\Oc3cc(O)ccc3C2=O)c1`, the growth was 79.2%.
Under `CCCCC1COc2cccc3c(SCC(=O)N(C)c4cccc5ccccc45)cc[n+]1c23` (centres undefined) stands 82.5%; under `Brc1ccc(Br)nn1`, -97.3% (active); under `Cn1c2ccccc2c2nn(Cc3ccccc3)c(=O)nc21`, 109%.
Under `COc1ccc(/C=N/NC(=O)c2cnn3c2NC(c2ccccc2)C3)cc1OC1CCCC1` (centres undefined) stands 82%; under `CCOC(=O)c1[nH]c2cc(Cl)ccc2c1[C@@H](C(=O)NC(C)(C)C)N(CC)C(=O)CCCCC#Cc1cccc2c1CN(C1CCC(=O)NC1=O)C2=O` (some centres undefined), 24.6%; under `Nc1nc(N)c(N=Nc2c(Br)cc(S(N)(=O)=O)cc2Br)c(N)n1`, 103%.
Under `O=C1/C(=C/c2ccc([N+](=O)[O-])cc2)Oc2ccc(O)cc21` stands 9.15% (active).
Regarding `COc1ccc(/C=N\N2CCOCC2)cc1OC1CCCC1`, the growth is 87.9%.
Under `O=C(Nc1ccccc1O)c1ccc(NS(=O)(=O)c2cccc3cccnc23)cc1` stands 23.7%.
For the molecule `COc1cc(/C=N/NC(=O)c2cnn3c2NC(c2ccccc2)C3)cc(OC)c1OC` (centres undefined), the growth is 35%.
Under `O=S(=O)(Nc1ccccc1Cl)c1ccc(-c2cnc(C3CC3)o2)cc1` stands 22.3%; under `Cn1c2c(cc(S(=O)(=O)c3ccccc3)c1=O)CCc1c-2cnn1-c1cccc(Cl)c1`, 88.2%; under `Fc1c[c-]c(-c2ccccn2)c(F)c1.Fc1c[c-]c(-c2ccccn2)c(F)c1.[Cl][Pt+].[Cl][Pt+].c1ccc([PH+](C[PH+](c2ccccc2)c2ccccc2)c2ccccc2)cc1`, 8.2% (active).
On to `CCOC(=O)n1cc(C2=C(c3cn(C)c4ccccc34)COC2=O)c2ccccc21`, for which the growth was 10.6%.
Turning to `CSC1=CC(=O)c2ccccc2C1=O`, the growth is -57% (active).
Consider `Cc1c(C(=O)Nc2nc(-c3ccccc3)cs2)nnn1-c1ccccc1Br`, for which the growth was 32.6% [50 µM].
Under `COc1ccc(/C=N/OCC(O)CNCc2ccccc2)cc1OC1CCCC1` (centres undefined) stands 95.2%.
`O=C(N/N=C/c1ccc(OC(F)F)c(OC2CCCC2)c1)c1cnn2c1NC(c1ccccc1)C2` (centres undefined): the growth is 67.4%.
Under `Nc1cc(Br)c(-c2nnc(CCC(=O)c3nc4ccccc4[nH]3)o2)c(Br)c1` stands 53.3%; under `O=C1C2CC3C(CC2C(=O)[N]1[Sn]([c]1ccccc1)([c]1ccccc1)[c]1ccccc1)C1(Cl)C(Cl)=C(Cl)C3(Cl)C1(Cl)Cl` (centres undefined), -83.9% (active); under `COc1ccc(/C=C(\C#N)c2cc3ccccc3n2C)cc1`, 18.2%.
Under `CC(C)(C)[Si](C)(C)OC1[C@@H](COC(=O)NC(=O)CCl)O[C@@H](n2cnc3c(N)ncnc32)[C@H]1O[Si](C)(C)C(C)(C)C` (some centres undefined) stands 11.2%; under `Cc1cccc2c(=O)c3c(sc12)c(NCCCN)nc1ccccc13`, -92% (active); under `COc1cc(Cn2cc(F)c(=O)[nH]c2=O)cc(OC)c1`, 111% [50 µM].
For the molecule `Cc1nc2ccc(Cl)cc2n1C`, the growth was 109%.
Under `CCN1CCN(c2ccc(Nc3ncc4ccc5ncn(C(C)C)c5c4n3)nc2)CC1` stands 8.77% (active).
Under `COc1ccc(/C=C2\Oc3cc(C)c(Cl)cc3C2=O)cc1OC` stands 84.6%; under `COc1ccc(-n2ncc3c2ccc2cc(S(=O)(=O)c4ccccc4)c(=O)n(C)c23)cc1`, 78.3%; under `NC(=O)c1cc(Cl)ccc1NC(=O)COc1ccccc1`, 31.5%.
Under `Nc1ccccc1-c1n[nH]c(=O)[nH]c1=O` stands 93.3%.
On to `Cn1c2ccccc2c2nn(C(=O)c3ccccc3)c(=O)nc21`, for which the growth was 109%.
